Laboratory results as given in the supplement of paper PMC10849652.
About 8,800 targets were measured; listed, in parts, are those with a hit and a random draw of the rest. About 0.5% of all pairs of compound and target were hits.

Columns and labels:
Assay in all cases: log2 fold change, soluble protein after heating vs DMSO (PISA); higher = thermal stabilisation; K562 lysate, 10 uM; active = over 0.2 and 3.5 SD of the protein, either way, in both replicates (recomputed)
[1] = compound: CS(=O)(=O)CCNCc1ccc(-c2ccc3ncnc(Nc4ccc(OCc5cccc(F)c5)c(Cl)c4)c3c2)o1 [lapatinib]
How it was run: (§1)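 Dounce homogenisation of K562 pellets in PBS pH 7.4 with 1 mM MgCl2 produced a crude extract, used at 1 mg/mL protein. Exposure to 10 μM compound lasted 30 min, and aliquots were then heated for 3 min across 48°C-58°C, pooled and brought to 0.5% NP-40 at 4°C. The supernatant after 21,000xg for 90 min was quantified by TMTpro 16plex LC-MS/MS with channel sums equalised. Duplicate values are given as log-two fold change in thermal stability relative to solvent controls.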

[2] = compound: CS(=O)(=O)N1CCN(Cc2cc3nc(-c4cccc5[nH]ncc45)nc(N4CCOCC4)c3s2)CC1 [pictilisib]
How it was run: as §1

[3] = compound: C[C@@H](Oc1cc(-c2cnn(C3CCNCC3)c2)cnc1N)c1c(Cl)ccc(F)c1Cl [crizotinib]
How it was run: as §1

[4] = compound: C[C@H](C1=CC=C(C=C1)C(=O)NC2=C3C=CNC3=NC=C2)N
How it was run: as §1

[5] = compound: C[C@H](Nc1ncnc2nc[nH]c12)c1cc2cccc(Cl)c2c(=O)n1-c1ccccc1 [duvelisib]
How it was run: as §1

[6] = compound: Cc1cc(Nc2cc(CN3CCOCC3)c3nc(C)c(Cc4ccc(Cl)cc4F)n3n2)n[nH]1 [gandotinib]
How it was run: as §1

[7] = compound: Cc1cc(Nc2cc(N3CCN(C)CC3)nc(Sc3ccc(NC(=O)C4CC4)cc3)n2)n[nH]1 [tozasertib]
How it was run: as §1

[8] = compound: Cc1ccc(-n2nc(C(C)(C)C)cc2NC(=O)Nc2ccc(OCCN3CCOCC3)c3ccccc23)cc1 [doramapimod]
How it was run: as §1

[9] = compound: Cc1ccc(NC(=O)c2ccc(CN3CC[C@H](N(C)C)C3)c(C(F)(F)F)c2)cc1Nc1nccc(-c2cncnc2)n1 [bafetinib]
How it was run: as §1

[10] = compound: Cc1cccc(CC(=O)N2CCc3c2ccc(-c2cn(C)c4ncnc(N)c24)c3F)n1
How it was run: as §1

Measured: log2 fold change

GTF2I (UniProt P78347)
inactive: [1] -0.005 | [2] -0.011 | [3] -0.039 | [4] -0.01 | [5] 0.016 | [6] -0.086 | [7] -0.004 | [8] 0.018 | [9] -0.066 | [10] 0.027

GSTZ1 (UniProt G3V4T6)
inactive: [1] 0 | [2] 0.04 | [3] -0.015 | [4] -0.067 | [5] 0.028 | [6] 0.061 | [7] 0.004 | [8] -0.035 | [9] -0.071 | [10] 0.146

HSPA8 (UniProt E9PK54)
inactive: [1] -0.067 | [2] -0.013 | [3] 0.051 | [4] -0.025 | [5] 0.004 | [6] 0.058 | [7] 0.067 | [8] 0.011 | [9] 0.026 | [10] 0.046

IGF2BP2 (UniProt Q9Y6M1)
inactive: [1] -0.034 | [2] -0.015 | [3] 0.012 | [4] -0.031 | [5] 0 | [6] 0.009 | [7] -0.011 | [8] 0.021 | [9] -0.093 | [10] 0.048

IL18R1 (UniProt Q13478)
inactive: [1] -0.112 | [2] 0.207 | [3] -0.076 | [4] -0.116 | [5] -0.049 | [6] 0.092 | [7] 0.063 | [8] -0.111 | [9] -0.031 | [10] 0.045

GPR108 (UniProt Q9NPR9)
Sequence of UniProt Q9NPR9 (Q9NPR9 whole entry, looked up): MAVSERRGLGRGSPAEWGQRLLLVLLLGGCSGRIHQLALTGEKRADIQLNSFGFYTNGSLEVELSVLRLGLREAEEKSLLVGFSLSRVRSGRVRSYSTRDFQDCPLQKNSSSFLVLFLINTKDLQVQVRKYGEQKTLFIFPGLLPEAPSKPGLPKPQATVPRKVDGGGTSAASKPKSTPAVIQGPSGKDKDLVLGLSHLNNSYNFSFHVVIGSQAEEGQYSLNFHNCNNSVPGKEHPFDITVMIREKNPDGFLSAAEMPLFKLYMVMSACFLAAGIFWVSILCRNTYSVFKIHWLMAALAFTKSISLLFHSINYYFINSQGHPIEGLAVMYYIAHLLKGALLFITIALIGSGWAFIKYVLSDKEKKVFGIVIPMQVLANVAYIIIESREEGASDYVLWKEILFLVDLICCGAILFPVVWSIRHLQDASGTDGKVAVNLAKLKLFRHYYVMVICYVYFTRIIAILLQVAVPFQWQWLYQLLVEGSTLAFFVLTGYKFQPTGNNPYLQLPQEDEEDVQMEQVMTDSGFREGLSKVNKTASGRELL
inactive: [1] 0.022 | [2] 0.03 | [3] -0.01 | [4] -0.121 | [5] -0.043 | [7] 0.024 | [8] 0.04 | [9] 0.044 | [10] -0.043
active: [6] 0.237

GNL3 (UniProt Q9BVP2)
Sequence of UniProt Q9BVP2 (Q9BVP2 whole entry, looked up): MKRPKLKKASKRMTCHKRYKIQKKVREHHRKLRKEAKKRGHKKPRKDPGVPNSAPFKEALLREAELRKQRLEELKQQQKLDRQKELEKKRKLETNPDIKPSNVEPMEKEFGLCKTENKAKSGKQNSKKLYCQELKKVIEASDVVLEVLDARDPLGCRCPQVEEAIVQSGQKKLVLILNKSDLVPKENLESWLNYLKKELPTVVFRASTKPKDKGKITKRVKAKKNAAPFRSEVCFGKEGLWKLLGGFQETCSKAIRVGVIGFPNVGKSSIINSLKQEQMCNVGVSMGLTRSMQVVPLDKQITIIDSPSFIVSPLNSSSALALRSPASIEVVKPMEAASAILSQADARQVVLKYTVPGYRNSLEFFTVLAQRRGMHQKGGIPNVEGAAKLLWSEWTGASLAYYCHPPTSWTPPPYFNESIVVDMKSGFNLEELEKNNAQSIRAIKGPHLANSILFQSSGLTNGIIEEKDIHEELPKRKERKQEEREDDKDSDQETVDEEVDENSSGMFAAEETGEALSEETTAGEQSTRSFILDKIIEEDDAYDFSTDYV
inactive: [1] -0.058 | [2] -0.018 | [3] -0.134 | [4] 0.097 | [5] 0.004 | [6] -0.115 | [7] -0.013 | [8] 0.039 | [9] -0.128 | [10] -0.031

HLCS (UniProt P50747)
inactive: [1] -0.026 | [2] -0.022 | [3] -0.009 | [4] 0.199 | [5] 0.016 | [6] -0.002 | [7] 0.006 | [8] 0.026 | [9] -0.045 | [10] -0.007

HIST2H2BC (UniProt Q6DN03)
Sequence of UniProt Q6DN03 (Q6DN03 whole entry, looked up): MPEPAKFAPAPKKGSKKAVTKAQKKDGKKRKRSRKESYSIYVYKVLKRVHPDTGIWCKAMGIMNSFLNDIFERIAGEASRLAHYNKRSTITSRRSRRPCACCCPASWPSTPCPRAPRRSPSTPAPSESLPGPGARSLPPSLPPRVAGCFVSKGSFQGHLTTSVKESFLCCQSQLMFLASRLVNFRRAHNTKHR
inactive: [1] -0.024 | [2] 0.02 | [3] -0.024 | [4] 0.183 | [5] -0.083 | [6] -0.054 | [7] 0.019 | [8] 0.007 | [9] 0.018 | [10] -0.019

HARS (UniProt P12081)
inactive: [1] 0.008 | [2] 0.01 | [3] -0.009 | [4] 0.028 | [5] 0.014 | [6] -0.052 | [7] 0.006 | [8] 0.003 | [9] 0.015 | [10] -0.01

HAUS6 (UniProt Q7Z4H7)
inactive: [1] 0.001 | [2] -0.028 | [3] -0.029 | [4] -0.054 | [5] 0.006 | [6] -0.041 | [7] 0.046 | [8] -0.009 | [9] 0.051 | [10] 0.104

HDAC10 (UniProt Q969S8)
inactive: [1] -0.101 | [2] -0.019 | [3] -0.015 | [4] -0.042 | [5] -0.014 | [6] 0.029 | [7] 0.068 | [8] -0.046 | [9] 0.035 | [10] 0.061

KBTBD2 (UniProt Q8IY47)
Sequence of UniProt Q8IY47 (Q8IY47 whole entry, looked up): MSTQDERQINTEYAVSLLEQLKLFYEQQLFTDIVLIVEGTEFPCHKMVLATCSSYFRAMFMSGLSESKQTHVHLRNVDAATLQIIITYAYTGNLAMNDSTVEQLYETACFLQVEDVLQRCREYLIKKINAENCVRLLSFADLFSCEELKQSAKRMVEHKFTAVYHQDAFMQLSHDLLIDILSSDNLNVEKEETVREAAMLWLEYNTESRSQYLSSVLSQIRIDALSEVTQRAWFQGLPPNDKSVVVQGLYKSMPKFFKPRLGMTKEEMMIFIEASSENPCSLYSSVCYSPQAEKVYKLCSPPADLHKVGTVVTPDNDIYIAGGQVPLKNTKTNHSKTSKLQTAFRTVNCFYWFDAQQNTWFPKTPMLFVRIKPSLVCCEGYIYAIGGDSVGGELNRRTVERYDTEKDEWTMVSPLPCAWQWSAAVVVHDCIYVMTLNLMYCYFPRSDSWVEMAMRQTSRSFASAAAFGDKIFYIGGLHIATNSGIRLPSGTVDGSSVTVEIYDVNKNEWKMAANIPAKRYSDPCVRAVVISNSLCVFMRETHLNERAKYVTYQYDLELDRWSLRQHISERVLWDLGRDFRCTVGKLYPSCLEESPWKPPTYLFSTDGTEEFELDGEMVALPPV
inactive: [1] -0.036 | [2] -0.019 | [3] -0.073 | [4] -0.139 | [5] -0.01 | [6] 0.124 | [7] -0.056 | [8] -0.005 | [9] -0.07 | [10] 0.138

IMPACT (UniProt Q9P2X3)
Sequence of UniProt Q9P2X3 (Q9P2X3 whole entry, looked up): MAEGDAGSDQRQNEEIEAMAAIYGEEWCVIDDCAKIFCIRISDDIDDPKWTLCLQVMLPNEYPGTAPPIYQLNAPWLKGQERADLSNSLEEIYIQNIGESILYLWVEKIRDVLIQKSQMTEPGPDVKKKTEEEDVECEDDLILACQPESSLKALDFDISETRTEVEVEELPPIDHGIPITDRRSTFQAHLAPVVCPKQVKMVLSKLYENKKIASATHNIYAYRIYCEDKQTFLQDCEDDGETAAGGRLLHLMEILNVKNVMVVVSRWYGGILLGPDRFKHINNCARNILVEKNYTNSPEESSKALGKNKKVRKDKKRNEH
inactive: [1] 0.012 | [2] 0.044 | [3] 0.083 | [4] 0.077 | [5] -0.015 | [6] 0.065 | [7] 0.026 | [8] -0.044 | [9] -0.098 | [10] -0.096

HMGA1 (UniProt P17096)
Sequence of UniProt P17096 (P17096 whole entry, looked up): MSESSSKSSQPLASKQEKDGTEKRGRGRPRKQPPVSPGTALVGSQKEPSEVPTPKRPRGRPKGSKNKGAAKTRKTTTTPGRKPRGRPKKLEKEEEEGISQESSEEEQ
inactive: [1] -0.023 | [2] 0.03 | [3] 0.007 | [4] -0.27 | [5] 0.058 | [6] 0.069 | [7] -0.062 | [8] -0.02 | [9] 0.043 | [10] 0.036

HSPA8 (UniProt P11142)
inactive: [1] 0.004 | [2] 0.022 | [3] 0.023 | [4] 0.012 | [5] 0.005 | [6] -0.014 | [7] 0.006 | [8] 0.001 | [9] 0.059 | [10] -0.01

INF2 (UniProt Q27J81)
inactive: [1] 0.024 | [2] -0.019 | [3] -0.043 | [4] 0.002 | [5] -0.051 | [6] -0.001 | [7] 0.04 | [8] 0.049 | [9] -0.068 | [10] 0.128

HLTF (UniProt Q14527)
Sequence of UniProt Q14527 (Q14527 whole entry, looked up): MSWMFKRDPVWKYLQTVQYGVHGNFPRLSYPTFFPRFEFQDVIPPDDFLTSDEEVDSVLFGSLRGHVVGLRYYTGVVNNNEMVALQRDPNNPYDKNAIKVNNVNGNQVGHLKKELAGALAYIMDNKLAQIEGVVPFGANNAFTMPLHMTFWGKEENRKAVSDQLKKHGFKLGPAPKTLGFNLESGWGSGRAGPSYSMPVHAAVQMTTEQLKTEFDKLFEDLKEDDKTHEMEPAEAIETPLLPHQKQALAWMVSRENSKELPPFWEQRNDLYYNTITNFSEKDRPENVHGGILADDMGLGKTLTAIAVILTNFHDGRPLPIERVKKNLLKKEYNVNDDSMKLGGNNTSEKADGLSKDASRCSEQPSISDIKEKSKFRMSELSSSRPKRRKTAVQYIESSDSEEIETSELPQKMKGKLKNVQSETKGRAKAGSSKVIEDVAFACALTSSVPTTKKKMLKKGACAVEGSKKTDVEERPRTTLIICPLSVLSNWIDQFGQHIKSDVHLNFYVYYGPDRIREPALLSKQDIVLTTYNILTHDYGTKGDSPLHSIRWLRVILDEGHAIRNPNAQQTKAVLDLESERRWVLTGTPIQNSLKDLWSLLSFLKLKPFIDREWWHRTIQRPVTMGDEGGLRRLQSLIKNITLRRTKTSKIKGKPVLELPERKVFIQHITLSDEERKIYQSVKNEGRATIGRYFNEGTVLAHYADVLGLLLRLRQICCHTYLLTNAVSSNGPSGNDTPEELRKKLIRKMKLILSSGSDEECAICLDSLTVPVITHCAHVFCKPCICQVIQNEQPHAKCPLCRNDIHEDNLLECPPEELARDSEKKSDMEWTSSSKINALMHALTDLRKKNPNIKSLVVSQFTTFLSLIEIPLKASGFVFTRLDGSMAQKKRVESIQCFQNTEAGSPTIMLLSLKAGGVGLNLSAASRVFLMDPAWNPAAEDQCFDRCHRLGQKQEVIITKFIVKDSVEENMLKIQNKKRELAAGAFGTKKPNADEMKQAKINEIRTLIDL
inactive: [1] 0.045 | [2] 0.061 | [3] -0.019 | [4] -0.063 | [5] -0.05 | [6] -0.021 | [7] 0.004 | [8] -0.007 | [9] -0.087 | [10] 0.035

IRF2BP1 (UniProt Q8IU81)
inactive: [1] -0.01 | [2] 0.008 | [3] -0.052 | [4] -0.004 | [5] -0.086 | [6] 0.004 | [7] 0 | [8] 0.105 | [9] -0.1 | [10] 0.043

HSPB1 (UniProt P04792)
inactive: [1] -0.017 | [2] -0.013 | [3] 0.036 | [4] 0.008 | [5] 0.014 | [6] -0.018 | [7] -0.017 | [9] -0.031 | [10] -0.021
active: [8] -0.31

HECTD4 (UniProt J3KPF0)
inactive: [1] -0.024 | [2] -0.043 | [3] -0.127 | [4] -0.005 | [5] -0.004 | [6] -0.024 | [7] 0.01 | [8] -0.002 | [9] -0.083 | [10] 0.101

HERC2 (UniProt O95714)
inactive: [1] -0.001 | [2] -0.007 | [3] -0.055 | [4] -0.041 | [5] 0.023 | [6] -0.007 | [7] 0.022 | [8] 0.058 | [9] -0.15 | [10] 0.153

HSPA14 (UniProt Q0VDF9)
inactive: [1] -0.016 | [2] 0.023 | [3] -0.02 | [4] -0.038 | [5] 0.007 | [6] -0.039 | [7] 0.018 | [8] 0.003 | [9] -0.026 | [10] 0.037

ILK (UniProt Q13418)
inactive: [1] 0.01 | [2] -0.005 | [3] -0.038 | [4] 0.01 | [5] -0.036 | [6] -0.015 | [7] 0.005 | [8] 0.004 | [9] -0.002 | [10] 0.007

INTS7 (UniProt Q9NVH2)
inactive: [1] 0.01 | [2] -0.032 | [3] -0.07 | [4] -0.096 | [5] 0.01 | [6] -0.077 | [7] -0.01 | [8] 0.4 | [9] 0.141 | [10] 0.012

HSPBAP1 (UniProt Q96EW2)
inactive: [1] -0.074 | [2] -0.014 | [3] -0.111 | [4] -0.076 | [5] 0.022 | [6] 0.15 | [7] -0.025 | [8] 0.125 | [9] 0.052 | [10] -0.141

HDAC2 (UniProt Q92769)
inactive: [1] -0.006 | [2] 0.002 | [3] 0.057 | [4] -0.047 | [5] -0.028 | [6] 0.018 | [7] 0.014 | [8] -0.05 | [9] -0.021 | [10] 0.028

INTS10 (UniProt Q9NVR2)
Sequence of UniProt Q9NVR2 (Q9NVR2 whole entry, looked up): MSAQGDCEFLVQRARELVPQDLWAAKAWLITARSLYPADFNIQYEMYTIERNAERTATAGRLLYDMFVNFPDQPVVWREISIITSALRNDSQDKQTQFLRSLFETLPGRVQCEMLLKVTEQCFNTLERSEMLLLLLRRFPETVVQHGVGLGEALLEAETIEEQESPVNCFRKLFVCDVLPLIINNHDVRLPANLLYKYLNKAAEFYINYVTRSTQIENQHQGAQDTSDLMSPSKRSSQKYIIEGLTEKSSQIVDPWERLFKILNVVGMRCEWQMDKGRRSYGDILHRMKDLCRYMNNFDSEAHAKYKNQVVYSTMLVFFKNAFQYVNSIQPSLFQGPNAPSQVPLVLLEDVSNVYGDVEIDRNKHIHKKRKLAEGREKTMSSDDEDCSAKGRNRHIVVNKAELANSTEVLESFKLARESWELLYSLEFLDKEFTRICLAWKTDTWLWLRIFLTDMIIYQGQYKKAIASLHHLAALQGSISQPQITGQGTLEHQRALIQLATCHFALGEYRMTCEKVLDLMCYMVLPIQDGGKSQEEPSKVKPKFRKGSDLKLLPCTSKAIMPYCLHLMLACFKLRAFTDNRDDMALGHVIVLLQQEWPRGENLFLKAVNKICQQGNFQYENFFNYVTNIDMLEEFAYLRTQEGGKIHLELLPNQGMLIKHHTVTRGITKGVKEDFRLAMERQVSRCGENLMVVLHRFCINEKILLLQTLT
inactive: [1] 0.097 | [2] -0.093 | [3] -0.04 | [4] 0.027 | [5] -0.09 | [6] -0.168 | [7] 0.011 | [8] 0.026 | [9] -0.052 | [10] 0

KARS1 (UniProt Q15046)
inactive: [1] -0.002 | [2] 0 | [3] 0.003 | [4] 0.036 | [5] 0.004 | [6] -0.082 | [7] 0.025 | [8] 0.007 | [9] -0.025 | [10] -0.026

IMMT (UniProt Q16891)
Sequence of UniProt Q16891 (Q16891 whole entry, looked up): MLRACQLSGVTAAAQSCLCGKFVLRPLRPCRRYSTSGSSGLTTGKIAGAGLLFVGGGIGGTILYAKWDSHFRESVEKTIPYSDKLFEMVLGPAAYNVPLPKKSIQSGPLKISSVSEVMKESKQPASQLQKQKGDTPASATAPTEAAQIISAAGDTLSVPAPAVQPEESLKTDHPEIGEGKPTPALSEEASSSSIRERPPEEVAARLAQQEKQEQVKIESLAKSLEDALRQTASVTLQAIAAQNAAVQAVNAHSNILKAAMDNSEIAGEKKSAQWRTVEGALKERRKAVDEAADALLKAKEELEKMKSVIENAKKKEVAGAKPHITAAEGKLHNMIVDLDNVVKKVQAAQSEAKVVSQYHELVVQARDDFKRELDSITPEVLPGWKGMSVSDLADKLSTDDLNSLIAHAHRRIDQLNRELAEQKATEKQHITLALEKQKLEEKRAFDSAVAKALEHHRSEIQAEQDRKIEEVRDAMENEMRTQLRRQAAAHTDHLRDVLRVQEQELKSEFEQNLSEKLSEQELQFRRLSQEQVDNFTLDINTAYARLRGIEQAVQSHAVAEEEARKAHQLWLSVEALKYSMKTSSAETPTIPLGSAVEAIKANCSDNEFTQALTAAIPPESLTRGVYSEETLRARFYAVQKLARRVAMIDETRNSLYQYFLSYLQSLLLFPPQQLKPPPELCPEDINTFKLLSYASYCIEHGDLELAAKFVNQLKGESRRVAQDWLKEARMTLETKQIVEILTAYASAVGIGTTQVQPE
inactive: [1] -0.058 | [2] 0.001 | [3] -0.049 | [4] -0.006 | [5] -0.039 | [6] -0.134 | [7] 0.02 | [8] 0.011 | [9] -0.053 | [10] 0.023
